Reference: PubChem BioAssay (NCATS)
Results filed as inconclusive are left out. The source made the active and inactive calls. The call rests on the fitted dose curve; in most records, active means well fitted curve in the direction sought with a large enough effect; inconclusive means small, poorly fitted or top-dose-only effect, or another doubt; inactive means no such curve, though single readings can be large; an effect the other way counts as inactive or inconclusive. Where a SMILES comes first, the peptide text is derived from it. The star is where a group is joined. Cbz = O=C(OCc1ccccc1)*; CH2F = FC*

Experiments:
HACAT = test: qHTS assay to identify novel small-molecules to repurpose for Merkel cell carcinoma treatment (AID 1296009); settings: MCC and control cell lines, CellTiter-Glo viability, 72 h; at 44.8 µM (top of the series) unless noted; further: nearly all actives have a fitted effect of over 60% in size
Outline: (§1)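 CellTiter-Glo luminescence after 72 hr compound exposure at 37 degree celsius gave cell viability. Libraries NPC and MIPE were run as 8- and 11-point dose responses; RLUs normalized to DMSO (negative) and no-cell (cytotoxicity) controls.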

NIH3T3 = test: as above; settings: MCC and control cell lines, CellTiter-Glo viability, 72 h; at 44.8 µM (top of the series) unless noted
Outline: as §1

C33A = test: Primary qHTS to identify gynecologic anti-cancer compounds using libraries of approved drugs and bioactive compounds (AID 1345084); settings: Gynecologic cancer cell panel viability, ATPlite luminescence, 48 h; series mostly up to 57.5 µM; further: on the % scale 0 is the no-effect control and ±100 the full control effect; nearly all actives have a fitted effect of over 55% in size
Outline: (§2)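 Five-concentration response, 48 h; readout is ATP-driven luciferase luminescence.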

CAOV3 = test: as above; settings: Gynecologic cancer cell panel viability, ATPlite luminescence, 48 h; series mostly up to 57.5 µM
Outline: as §2

CASKI = test: as above; settings: Gynecologic cancer cell panel viability, ATPlite luminescence, 48 h; series mostly up to 57.5 µM
Outline: as §2

Es-2 = test: as above; settings: Gynecologic cancer cell panel viability, ATPlite luminescence, 48 h; series mostly up to 57.5 µM
Outline: as §2

HeLa = test: as above; settings: Gynecologic cancer cell panel viability, ATPlite luminescence, 48 h; series mostly up to 57.5 µM
Outline: as §2

Hek293T = test: as above; settings: Gynecologic cancer cell panel viability, ATPlite luminescence, 48 h, control line for the selectivity index; series mostly up to 57.5 µM
Outline: as §2

JEG-3 = test: as above; settings: Gynecologic cancer cell panel viability, ATPlite luminescence, 48 h; series mostly up to 57.5 µM
Outline: as §2

CC[C@H](C)[C@H](NC(=O)[C@H](Cc1ccc(O)cc1)NC(=O)[C@@H](N)C(C)C)C(=O)N[C@@H](Cc1cnc[nH]1)C(=O)N1CCC[C@H]1C(=O)N[C@@H](Cc1ccccc1)C(=O)O
inactive: outcome (HACAT) inactive [at 4.96 µM] | outcome (NIH3T3) inactive [at 4.96 µM] | activity change, negative = cytotoxicity (C33A) 19.1% [at 6.55 µM] | activity change, negative = cytotoxicity (CAOV3) 20.7% [at 6.55 µM] | activity change, negative = cytotoxicity (CASKI) -0.165% [at 6.55 µM] | activity change, negative = cytotoxicity (Es-2) 0.0528% [at 6.55 µM] | activity change, negative = cytotoxicity (HeLa) 25.4% [at 6.55 µM] | activity change, negative = cytotoxicity (Hek293T) 1.27% [at 6.55 µM] | activity change, negative = cytotoxicity (JEG-3) 1.86% [at 6.55 µM]

C=C1C(=O)OC[C@H]2C(C(=O)O)=CC3CC(C)(C)C[C@@]132 (stereo partly specified)
inactive: outcome (HACAT) | outcome (NIH3T3) | Potency (C33A) | Potency (CAOV3) | outcome (CASKI) | Potency (Es-2) | Potency (HeLa) | Potency (Hek293T) | Potency (JEG-3)

C=C1CCC2C(C)(C(=O)O)CCCC2(C)C1CC/C(C)=C\CO (stereo unspecified)
inactive: outcome (HACAT) | outcome (NIH3T3) | Potency (C33A) | Potency (CAOV3) | outcome (CASKI) | Potency (Es-2) | Potency (HeLa) | Potency (Hek293T) | Potency (JEG-3)

CC1(O)CC(O)C2C(C(=O)O)=COC(OC3OC(CO)C(O)C(O)C3OC(=O)/C=C/c3ccc(O)cc3)C21 (stereo unspecified)
inactive: outcome (HACAT) inactive [at 17.4 µM] | outcome (NIH3T3) inactive [at 17.4 µM] | Potency (C33A) | Potency (CAOV3) | outcome (CASKI) | Potency (Es-2) | Potency (HeLa) | Potency (Hek293T) | Potency (JEG-3)

C=C1CC/C=C(/C(=O)O)CCC2C1CC2(C)C (stereo unspecified)
inactive: outcome (HACAT) | outcome (NIH3T3) | Potency (C33A) | Potency (CAOV3) | outcome (CASKI) | Potency (Es-2) | Potency (HeLa) | Potency (Hek293T) | Potency (JEG-3)

O=C(/C=C/c1ccc(O)c(O)c1)OC[C@H]1O[C@@H](OC2CCCCC2O)[C@H](O)[C@@H](O)[C@@H]1O (stereo partly specified)
inactive: outcome (HACAT) inactive [at 17.4 µM] | outcome (NIH3T3) inactive [at 17.4 µM] | Potency (C33A) | Potency (CAOV3) | outcome (CASKI) | Potency (Es-2) | Potency (HeLa) | Potency (Hek293T) | Potency (JEG-3)

Cc1onc(-c2ccccc2Cl)c1C(=O)N(C)c1ccc(Cl)cc1
inactive: outcome (HACAT) | outcome (NIH3T3) | Potency (C33A) | Potency (CAOV3) | outcome (CASKI) | Potency (Es-2) | Potency (HeLa) | Potency (Hek293T) | Potency (JEG-3)

CC[C@H]1OC(=O)[C@H](C)C(=O)[C@H](C)[C@@H](OC2O[C@H](C)C[C@H](N(C)C)[C@H]2O)[C@@H](C)C[C@@H](C)C(=O)/C=C/[C@]1(C)O (stereo partly specified)
inactive: outcome (HACAT) inactive [at 17.4 µM] | outcome (NIH3T3) inactive [at 17.4 µM] | Potency (C33A) | Potency (CAOV3) | outcome (CASKI) | Potency (Es-2) | Potency (HeLa) | Potency (Hek293T) | Potency (JEG-3)

CCC(C)C1NC(=O)C2C(C)CCN2C(=O)C(CC(O)CO)OC(=O)CCNC(=O)C(C)N(C)C(=O)C(C(C)C)N(C)C1=O (stereo unspecified)
inactive: outcome (HACAT) inactive [at 17.4 µM] | outcome (NIH3T3) inactive [at 17.4 µM] | Potency (C33A) | Potency (CAOV3) | outcome (CASKI) | Potency (Es-2) | Potency (HeLa) | Potency (Hek293T) | Potency (JEG-3)

C[C@@H]1O[C@@H](O[C@H]2[C@H](O[C@H]3[C@H](O[C@H]4CC[C@@]5(C)C(CC[C@]6(C)C5CC=C5[C@@H]7CC(C)(C)C[C@@H](O)[C@]7(C)CC[C@]56C)[C@@]4(C)CO)O[C@H](C(=O)O)[C@@H](O)[C@@H]3O)O[C@H](C(=O)O)[C@H](O)[C@@H]2O)[C@H](O)[C@H](O)[C@H]1O (stereo partly specified)
inactive: outcome (HACAT) inactive [at 9.27 µM] | outcome (NIH3T3) inactive [at 9.27 µM] | activity change, negative = cytotoxicity (C33A) 8.86% [at 11.6 µM] | activity change, negative = cytotoxicity (CAOV3) -0.141% [at 11.6 µM] | activity change, negative = cytotoxicity (CASKI) 16.2% [at 11.6 µM] | activity change, negative = cytotoxicity (Es-2) -1.06% [at 11.6 µM] | activity change, negative = cytotoxicity (HeLa) 4.67% [at 11.6 µM] | activity change, negative = cytotoxicity (Hek293T) 5.2% [at 11.6 µM] | activity change, negative = cytotoxicity (JEG-3) 7.1% [at 11.6 µM]

C[C@H]1CC[C@@]2(OC1)O[C@H]1CC3C4CC[C@H]5C[C@@H](O[C@@H]6O[C@H](CO)[C@H](O[C@@H]7O[C@H](CO)[C@@H](O)[C@H](O[C@@H]8OC[C@@H](O)[C@H](O)[C@H]8O)[C@H]7O[C@@H]7O[C@H](CO)[C@@H](O)[C@H](O)[C@H]7O)[C@H](O)[C@H]6O)[C@H](O)C[C@]5(C)C4=CC(=O)[C@]3(C)[C@H]1[C@@H]2C (stereo partly specified)
inactive: outcome (HACAT) inactive [at 9.27 µM] | outcome (NIH3T3) inactive [at 9.27 µM] | activity change, negative = cytotoxicity (C33A) 4.61% [at 11.6 µM] | activity change, negative = cytotoxicity (CAOV3) 5.57% [at 11.6 µM] | activity change, negative = cytotoxicity (CASKI) -2.7% [at 11.6 µM] | activity change, negative = cytotoxicity (Es-2) -0.121% [at 11.6 µM] | activity change, negative = cytotoxicity (HeLa) 9.97% [at 11.6 µM] | activity change, negative = cytotoxicity (Hek293T) 0.949% [at 11.6 µM] | activity change, negative = cytotoxicity (JEG-3) -0.32% [at 11.6 µM]

COc1ccc2[nH]c(S(=O)Cc3ncc(C)c(OC)c3C)nc2c1 (stereo unspecified)
inactive: outcome (HACAT) | outcome (NIH3T3) | Potency (C33A) | Potency (CAOV3) | outcome (CASKI) | Potency (Es-2) | Potency (HeLa) | Potency (Hek293T) | Potency (JEG-3)

Cc1c(Cc2ccc3ccccc3n2)c2cc(F)ccc2n1CC(=O)O
inactive: outcome (HACAT) | outcome (NIH3T3) | Potency (C33A) | Potency (CAOV3) | outcome (CASKI) | Potency (Es-2) | Potency (HeLa) | Potency (Hek293T) | Potency (JEG-3)

COC(=O)CC[C@H](NC(=O)[C@H](CC(C)C)NC(=O)OCc1ccccc1)C(=O)N[C@@H](Cc1cnc[nH]1)C(=O)N[C@@H](CC(=O)OC)C(=O)CF (Cbz-LE(OMe)HD(OMe)-CH2F)
inactive: outcome (HACAT) inactive [at 9.27 µM] | outcome (NIH3T3) inactive [at 9.27 µM] | activity change, negative = cytotoxicity (C33A) 16.8% [at 11.6 µM] | activity change, negative = cytotoxicity (CAOV3) 7.02% [at 11.6 µM] | activity change, negative = cytotoxicity (CASKI) 26% [at 11.6 µM] | activity change, negative = cytotoxicity (Es-2) 0.76% [at 11.6 µM] | activity change, negative = cytotoxicity (HeLa) 6.25% [at 11.6 µM] | activity change, negative = cytotoxicity (Hek293T) 2.96% [at 11.6 µM] | activity change, negative = cytotoxicity (JEG-3) -14.9% [at 11.6 µM]
